Measurements reported in PubChem BioAssay (NCI).
This is part of a sample that, as a whole, favours compounds with a hit. Of some 83,000 tested, about 20% had one in any assay.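 Each cell line was grown in a 96-well plate and treated with one concentration of compound for 48 hours. Values below 10 were considered active.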 Calls of active or inactive are those of the source.

Assays:
Assay in all cases: NCI-60 one-dose screen, 48 h (100 = growth as untreated, 0 = no growth, -100 = all killed)
Conditions in all cases: 10 µM unless noted
[1] = test system: K-562 leukemia
[2] = test system: MALME-3M melanoma
[3] = test system: MDA-MB-231 breast
[4] = test system: RXF 393 renal
[5] = test system: SF-268 CNS
[6] = test system: SF-295 CNS
[7] = test system: SF-539 CNS
[8] = test system: UACC-257 melanoma
[9] = test system: M14 melanoma
[10] = test system: HCT-15 colon
[11] = test system: HT29 colon
[12] = test system: SNB-75 CNS
[13] = test system: SNB-19 CNS
[14] = test system: U251 CNS
[15] = test system: PC-3 prostate
[16] = test system: SK-MEL-5 melanoma
[17] = test system: UACC-62 melanoma
[18] = test system: SK-MEL-28 melanoma
[19] = test system: SK-MEL-2 melanoma

Measured: growth

O=C(N/N=C/c1ccco1)c1[nH]c2ccc(Br)cc2c1-c1ccccc1
inactive: [2] 54.9% | [4] 62.2% | [5] 29.9% | [6] 21.8% | [8] 72.5% | [9] 11.6% | [10] 10.4% | [12] 31.7% | [13] 41.4% | [14] 31.7% | [15] 30.2% | [17] 41.1% | [18] 59.9% | [19] 14.4%
active: [1] 8.75% | [3] 6.62% | [7] -15.1% | [11] -25.3% | [16] -16.2%

N#Cc1ccc(C(=O)CSc2nc(Nc3ccc(S(N)(=O)=O)cc3)c3ccccc3n2)cc1
inactive: [1] 105% | [2] 106% | [3] 105% | [4] 109% | [5] 109% | [6] 102% | [7] 102% | [8] 101% | [9] 103% | [10] 100% | [11] 112% | [12] 107% | [13] 100% | [14] 114% | [15] 89.4% | [16] 102% | [17] 99.4% | [18] 109% | [19] 118%

O=C(N/N=C/c1ccc[nH]1)c1[nH]c2ccc(Br)cc2c1-c1ccccc1
active: [1] 3.06% | [6] 7.67% | [10] 9.42% | [11] 6.16% | [16] -34.3%
inactive: [2] 45.1% | [3] 14% | [4] 53.2% | [5] 25.3% | [7] 14.2% | [8] 30.3% | [9] 13.2% | [12] 27.3% | [13] 30.6% | [14] 21.8% | [15] 15.2% | [17] 13.4% | [18] 61.2% | [19] 31.9%

Cc1cc2nc3c4cc(Cl)ccc4n(CC(=S)NCCN(C)C)c3nc2cc1C
active: [1] -43.6% | [2] -49.2% | [3] -71.8% | [4] -67.8% | [6] -50.4% | [7] -94.3% | [8] -17.2% | [9] -90.1% | [10] -76.3% | [11] -32% | [12] -19.1% | [13] 4.89% | [14] -54.8% | [15] -30.1% | [16] -10.3% | [17] -67.1% | [18] -91.3%
inactive: [5] 26.8% | [19] 70.7%

C=CCn1c(SCC(=O)c2ccccc2)nnc1-c1c[nH]c2ccccc12
inactive: [1] 92.6% | [2] 86.6% | [3] 88.8% | [4] 102% | [5] 102% | [6] 96.2% | [7] 97.3% | [8] 97.9% | [9] 97.7% | [10] 96% | [11] 112% | [12] 96.4% | [13] 98.3% | [14] 107% | [15] 89.1% | [16] 96.6% | [17] 81.5% | [18] 105% | [19] 105%

NS(=O)(=O)c1ccc(Nc2nc(Nc3ccccc3)nc(-n3nc(-c4ccccc4)cc3-c3ccccc3)n2)cc1
inactive: [1] 11.5% | [2] 60% | [3] 37% | [4] 22.8% | [5] 37.8% | [6] 34.3% | [7] 37.2% | [8] 59.6% | [9] 26.5% | [10] 18.3% | [12] 56.4% | [13] 50.1% | [14] 33.3% | [15] 26.7% | [16] 39.2% | [17] 54.8% | [18] 54.6% | [19] 56.3%
active: [11] 4.52%

CCCC(=O)NC(c1ccc(N(CC)CC)cc1)c1cc(C)c2cccnc2c1O (centres undefined)
inactive: [1] 14.6% | [2] 16% | [3] 43.9% | [4] 43.1% | [5] 27.6% | [6] 17.6% | [7] 11.3% | [8] 24.9% | [10] 29.5% | [11] 36.4% | [12] 60.4% | [13] 25.1% | [14] 25.6% | [15] 39.3% | [18] 29.6% | [19] 23%
active: [9] -33% | [16] -19.8% | [17] 8.31%

C/C(=N\NC(N)=O)c1c(O)sc(=O)[nH]c1=O
inactive: [1] 105% | [2] 97.5% | [3] 102% | [4] 107% | [5] 104% | [6] 96.3% | [7] 94.6% | [8] 96.5% | [9] 98.8% | [10] 97.1% | [11] 111% | [12] 101% | [13] 93.2% | [14] 108% | [15] 97% | [16] 101% | [17] 92.6% | [18] 99.7% | [19] 109%

C#Cc1nc(C2=C(C)C(=O)/C(=N/OC(C)=O)C2)cs1
active: [12] -46.3%
inactive: [1] 84% | [2] 86.1% | [3] 30.3% | [4] 85.1% | [5] 82.2% | [6] 56.1% | [7] 58.4% | [8] 86.5% | [9] 85.2% | [10] 88.1% | [11] 115% | [13] 96.2% | [14] 98.1% | [15] 94.3% | [16] 97.3% | [17] 80.3% | [18] 107% | [19] 96.9%

COc1ccc(C(=O)/C=C/c2ccc(OCc3ccc(Cl)cc3)c(OC)c2)cc1OC
inactive: [1] 23.9% | [2] 82.3% | [3] 57.7% | [4] 96.2% | [5] 78.7% | [6] 68.3% | [7] 71.8% | [8] 83.5% | [9] 78.1% | [10] 34.2% | [11] 63.7% | [12] 74.8% | [13] 72.3% | [14] 58.1% | [15] 59.4% | [16] 55.2% | [17] 52.6% | [18] 83.3% | [19] 83.3%

CN1CCc2c(sc3ncnc(N/N=C/c4ccc(Cl)c(Cl)c4)c23)C1
inactive: [1] 27.4% | [2] 38.6% | [3] 13.7% | [4] 42.1% | [5] 61.1% | [6] 34.7% | [8] 92.4% | [12] 79.5% | [13] 42% | [15] 53.6% | [16] 86.6% | [18] 21.4% | [19] 117%
active: [7] -61.6% | [9] -11.8% | [10] 3.04% | [11] -46.6% | [14] -43.6% | [17] -26.8%

COc1cc(/C=C/C(=O)c2cc(OC)c(OC)c(OC)c2)ccc1OCc1ccc(F)cc1
inactive: [1] 11.7% | [2] 67.6% | [3] 46.8% | [4] 77.7% | [5] 58% | [6] 54.7% | [8] 79.8% | [9] 71% | [10] 16% | [13] 49.8% | [14] 33.8% | [15] 35% | [16] 58.7% | [17] 43.9% | [18] 81.1% | [19] 90%
active: [7] 9.22% | [11] 4.34% | [12] 8.67%

O=C(N/N=C/c1ccc([N+](=O)[O-])s1)c1[nH]c2ccc(Br)cc2c1-c1ccccc1
inactive: [2] 14.8% | [4] 39.3% | [5] 36.4% | [6] 23.8% | [8] 58% | [12] 26.2% | [13] 27.1% | [15] 26.5% | [17] 17.6% | [18] 38.5%
active: [1] 5.34% | [3] -24.1% | [7] -21.2% | [9] -34.5% | [10] 4.77% | [11] -22.4% | [14] 9.11% | [16] -76.6% | [19] -19.4%

COc1cc(/C=C/C(=O)c2cc(OC)c(OC)c(OC)c2)ccc1OCc1ccccc1
inactive: [1] 10.2% | [2] 63.1% | [3] 47.7% | [4] 75% | [5] 43.3% | [6] 50.8% | [8] 68.9% | [9] 65.7% | [10] 13.3% | [12] 13% | [13] 34% | [14] 13.6% | [15] 40.1% | [16] 63.2% | [17] 38.8% | [18] 78.8% | [19] 80.7%
active: [7] 8.77% | [11] 5.03%

Cc1cc(C(NC(=O)CCCCCNc2cccc3c2C(=O)N(C2CCC(=O)NC2=O)C3=O)c2cccnc2)c(O)c2ncccc12 (centres undefined)
active: [2] -14.3% | [3] -11.5% | [6] 6.66% | [9] -5.27% | [12] 8.96% | [15] 6.73% | [16] -58.7% | [19] -16.9%
inactive: [1] 17.8% | [4] 17.2% | [5] 23.6% | [7] 21.5% | [8] 26.2% | [10] 19% | [11] 20.5% | [13] 21.7% | [14] 30.7% | [17] 18.5% | [18] 25.2%

COc1ccc([C@@H]2c3[nH]c4ccccc4c3CC3C(=O)N(C4CCN(Cc5c(F)cccc5F)CC4)CC(=O)N32)c(OC)c1 (some centres undefined)
active: [16] -9.17% [5.26 µM]
inactive: [1] 62.2% [5.26 µM] | [2] 68% [5.26 µM] | [3] 62.3% [5.26 µM] | [4] 56.4% [5.26 µM] | [5] 55% [5.26 µM] | [6] 67.1% [5.26 µM] | [7] 69.8% [5.26 µM] | [8] 77.4% [5.26 µM] | [9] 26.4% [5.26 µM] | [10] 47.5% [5.26 µM] | [11] 44% [5.26 µM] | [12] 22.3% [5.26 µM] | [13] 64.2% [5.26 µM] | [14] 62% [5.26 µM] | [15] 35.2% [5.26 µM] | [17] 78.9% [5.26 µM] | [18] 60.9% [5.26 µM] | [19] 74.5% [5.26 µM]
